“And” between values parts separate entries of the source, which are not always exact repeats. Identical values can stand only once. Residues, ends and D or L forms follow the SMILES beside them. *: point of attachment. Cbz = O=C(OCc1ccccc1)*; CH2F = FC*
Legend:
Settings in all cases: Compound concentration 20.0 uM
[1] = target: Tyrosine-protein kinase ABL1 (Homo sapiens) (UniProt P00519)
[2] = target: Bromodomain-containing protein 4 (Homo sapiens) (UniProt O60885)
[3] = target: Cyclin-dependent kinase 2 (Homo sapiens) (UniProt P24941)
[4] = target: Casein kinase I isoform delta (Homo sapiens) (UniProt P48730)
Casein kinase I isoform delta (Homo sapiens), sequence (P48730 whole entry, looked up, canonical isoform): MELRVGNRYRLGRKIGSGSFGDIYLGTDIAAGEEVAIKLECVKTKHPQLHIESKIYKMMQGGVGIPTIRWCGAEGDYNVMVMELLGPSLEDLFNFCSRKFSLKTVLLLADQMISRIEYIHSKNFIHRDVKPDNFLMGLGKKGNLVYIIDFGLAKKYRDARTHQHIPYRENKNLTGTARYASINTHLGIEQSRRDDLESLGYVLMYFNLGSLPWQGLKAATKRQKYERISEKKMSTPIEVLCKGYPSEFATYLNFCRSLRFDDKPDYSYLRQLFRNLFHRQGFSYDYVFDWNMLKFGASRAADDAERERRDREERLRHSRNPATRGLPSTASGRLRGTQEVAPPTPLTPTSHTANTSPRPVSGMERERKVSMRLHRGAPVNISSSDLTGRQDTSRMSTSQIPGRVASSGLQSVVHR

[5] = target: Glycogen synthase kinase-3 beta (Homo sapiens) (UniProt P49841)
Glycogen synthase kinase-3 beta (Homo sapiens), sequence (P49841 whole entry, looked up): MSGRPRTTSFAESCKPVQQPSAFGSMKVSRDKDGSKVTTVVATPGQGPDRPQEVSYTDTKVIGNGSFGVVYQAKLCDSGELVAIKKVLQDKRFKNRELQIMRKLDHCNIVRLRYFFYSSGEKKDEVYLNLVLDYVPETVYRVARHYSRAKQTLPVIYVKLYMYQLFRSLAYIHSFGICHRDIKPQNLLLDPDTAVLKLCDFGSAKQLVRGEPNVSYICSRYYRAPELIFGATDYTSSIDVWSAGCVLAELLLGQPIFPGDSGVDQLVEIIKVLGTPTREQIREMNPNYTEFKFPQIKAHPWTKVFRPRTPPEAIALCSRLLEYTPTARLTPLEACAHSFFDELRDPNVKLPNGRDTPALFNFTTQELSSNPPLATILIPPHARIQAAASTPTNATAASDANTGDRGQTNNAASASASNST

[6] = target: Mitogen-activated protein kinase 1 (Homo sapiens) (UniProt P28482)
Mitogen-activated protein kinase 1 (Homo sapiens), sequence (P28482 whole entry): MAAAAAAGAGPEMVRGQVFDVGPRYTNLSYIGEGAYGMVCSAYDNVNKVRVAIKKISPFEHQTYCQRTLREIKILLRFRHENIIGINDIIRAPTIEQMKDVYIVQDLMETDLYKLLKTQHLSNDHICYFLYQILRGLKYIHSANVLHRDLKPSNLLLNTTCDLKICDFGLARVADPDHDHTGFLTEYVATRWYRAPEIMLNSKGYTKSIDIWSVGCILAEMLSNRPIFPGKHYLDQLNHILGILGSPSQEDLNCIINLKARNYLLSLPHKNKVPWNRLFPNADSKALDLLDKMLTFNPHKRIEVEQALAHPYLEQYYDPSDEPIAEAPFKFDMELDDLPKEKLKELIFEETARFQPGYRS

[7] = target: T1, Aurora kinase A (Homo sapiens) (UniProt O14965)
T1 sequence (whole entry): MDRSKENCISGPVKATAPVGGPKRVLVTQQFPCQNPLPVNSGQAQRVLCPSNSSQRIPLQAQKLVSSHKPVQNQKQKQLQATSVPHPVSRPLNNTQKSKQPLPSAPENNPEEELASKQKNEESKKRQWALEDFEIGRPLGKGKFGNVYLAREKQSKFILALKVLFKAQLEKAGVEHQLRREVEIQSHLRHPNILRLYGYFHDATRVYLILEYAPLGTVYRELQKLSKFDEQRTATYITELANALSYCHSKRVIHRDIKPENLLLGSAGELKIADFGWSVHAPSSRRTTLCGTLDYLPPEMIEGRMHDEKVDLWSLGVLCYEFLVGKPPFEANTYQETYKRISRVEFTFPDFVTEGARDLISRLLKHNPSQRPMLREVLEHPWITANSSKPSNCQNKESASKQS

[8] = target: T2, Transcription intermediary factor 1-alpha (Homo sapiens) (UniProt O15164)
T2 sequence (whole entry): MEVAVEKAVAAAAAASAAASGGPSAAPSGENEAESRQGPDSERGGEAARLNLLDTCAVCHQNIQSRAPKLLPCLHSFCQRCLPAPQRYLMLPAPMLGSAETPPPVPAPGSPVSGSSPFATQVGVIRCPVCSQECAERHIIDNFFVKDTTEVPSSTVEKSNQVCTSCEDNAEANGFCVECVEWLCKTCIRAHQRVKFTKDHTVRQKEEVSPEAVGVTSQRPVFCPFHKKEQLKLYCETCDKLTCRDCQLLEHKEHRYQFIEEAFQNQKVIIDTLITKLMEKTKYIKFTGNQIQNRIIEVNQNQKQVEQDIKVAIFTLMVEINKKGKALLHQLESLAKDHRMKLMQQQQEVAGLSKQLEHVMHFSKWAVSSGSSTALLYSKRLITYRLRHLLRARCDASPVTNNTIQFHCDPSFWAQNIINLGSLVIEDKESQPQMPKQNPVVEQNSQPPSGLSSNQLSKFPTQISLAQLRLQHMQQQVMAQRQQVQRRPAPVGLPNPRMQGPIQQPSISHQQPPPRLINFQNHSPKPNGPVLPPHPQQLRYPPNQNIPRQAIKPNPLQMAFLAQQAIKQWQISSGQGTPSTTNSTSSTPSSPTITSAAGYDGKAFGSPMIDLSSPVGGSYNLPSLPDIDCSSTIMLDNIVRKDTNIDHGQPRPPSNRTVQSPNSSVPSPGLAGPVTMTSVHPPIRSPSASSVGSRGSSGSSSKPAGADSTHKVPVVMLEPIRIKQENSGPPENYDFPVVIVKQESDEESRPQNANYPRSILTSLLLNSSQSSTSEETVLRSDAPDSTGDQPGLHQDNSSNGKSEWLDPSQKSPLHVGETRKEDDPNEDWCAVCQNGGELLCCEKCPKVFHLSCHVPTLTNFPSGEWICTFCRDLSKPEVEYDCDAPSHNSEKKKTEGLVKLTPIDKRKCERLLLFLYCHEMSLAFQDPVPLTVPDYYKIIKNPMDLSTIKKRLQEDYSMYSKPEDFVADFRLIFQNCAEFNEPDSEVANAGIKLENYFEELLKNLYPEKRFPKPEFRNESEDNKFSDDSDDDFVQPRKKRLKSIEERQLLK

Tyrosine-protein kinase ABL1 (Homo sapiens), sequence (P00519 whole entry): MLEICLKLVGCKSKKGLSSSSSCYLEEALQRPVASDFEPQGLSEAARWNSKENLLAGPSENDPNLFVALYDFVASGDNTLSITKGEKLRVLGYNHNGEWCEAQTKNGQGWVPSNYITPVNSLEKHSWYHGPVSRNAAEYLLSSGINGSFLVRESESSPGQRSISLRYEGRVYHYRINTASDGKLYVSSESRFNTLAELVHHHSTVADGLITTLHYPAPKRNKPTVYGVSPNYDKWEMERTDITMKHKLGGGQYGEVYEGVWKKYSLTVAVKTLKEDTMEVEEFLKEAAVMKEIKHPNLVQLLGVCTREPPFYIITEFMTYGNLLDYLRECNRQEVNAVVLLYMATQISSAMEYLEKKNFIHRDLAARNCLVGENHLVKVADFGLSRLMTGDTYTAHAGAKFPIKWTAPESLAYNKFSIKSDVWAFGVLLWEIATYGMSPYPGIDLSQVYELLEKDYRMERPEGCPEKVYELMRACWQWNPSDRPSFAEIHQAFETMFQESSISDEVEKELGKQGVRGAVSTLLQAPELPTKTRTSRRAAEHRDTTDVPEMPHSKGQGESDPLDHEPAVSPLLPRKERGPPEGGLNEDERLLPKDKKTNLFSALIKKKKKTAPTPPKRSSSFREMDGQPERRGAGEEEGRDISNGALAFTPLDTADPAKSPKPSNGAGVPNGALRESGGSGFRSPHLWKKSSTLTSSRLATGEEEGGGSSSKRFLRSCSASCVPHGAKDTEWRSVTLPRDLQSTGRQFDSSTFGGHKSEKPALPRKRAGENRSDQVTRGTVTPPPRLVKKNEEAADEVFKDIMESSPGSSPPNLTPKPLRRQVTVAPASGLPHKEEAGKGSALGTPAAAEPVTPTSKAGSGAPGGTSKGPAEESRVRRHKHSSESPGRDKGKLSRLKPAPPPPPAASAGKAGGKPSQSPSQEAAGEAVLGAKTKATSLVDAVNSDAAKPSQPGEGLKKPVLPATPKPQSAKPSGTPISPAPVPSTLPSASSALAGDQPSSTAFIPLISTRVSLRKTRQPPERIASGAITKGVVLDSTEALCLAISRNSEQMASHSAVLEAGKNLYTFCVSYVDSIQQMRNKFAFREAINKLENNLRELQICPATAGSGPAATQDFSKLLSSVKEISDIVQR

| SMILES | ΔTm [1] | ΔTm [2] | ΔTm [3] | ΔTm [4] | ΔTm [5] | ΔTm [6] | ΔTm [7] | ΔTm [8] |
| --- | --- | --- | --- | --- | --- | --- | --- | --- |
| CNC(=O)c1cc(Nc2ccnc(Nc3ccc(CCNC(=O)OC(C)(C)C)cc3)n2)n[nH]1 | 0.52 °C | -6.4 °C | -0.49 °C | 0.55 °C | -1.3 °C | -12.3 °C | -0.62 °C | 0.91 °C |
| COC(=O)CC[C@H](NC(=O)[C@H](Cc1c[nH]c2ccccc12)NC(=O)OCc1ccccc1)C(=O)N[C@@H](Cc1cnc[nH]1)C(=O)N[C@@H](CC(=O)OC)C(=O)CF (Cbz-WE(OMe)HD(OMe)-CH2F) | 0.62 °C | -1.63 °C | 0.18 °C | 0.21 °C | -0.68 °C | -0.1 °C | -0.45 °C | -0.87 °C |
| Cc1cc(N2C[C@@H](C)N[C@@H](C)C2)ncc1-c1ccc(-c2nc3c(ccn3C)c(=O)[nH]2)cc1 | 1.3 °C | -0.52 °C | 0.78 °C | 0.59 °C | 0.66 °C | 0.08 °C | -1.4 °C | 0.61 °C |
| CN1C[C@@H]2[C@H](C1)[C@H]2CN(Cc1ccc(F)c(Cl)c1)C(=O)c1cn(C)cn1 | 0.53 °C | -2.2 °C | 0.3 °C | -0.21 °C | 0.04 °C | 0.19 °C | -1.34 °C | -1.48 °C |
| N[C@@H](CCCCNC(=O)OCc1ccc([N+](=O)[O-])cc1)C(=O)N1CCCC1 | 0.09 °C | -2.69 °C | 0.15 °C | -0.16 °C | -0.58 °C | 0.13 °C | -1.1 °C | -0.07 °C |
| N[C@@H](CCNCc1ccc(Cl)cc1)C(=O)N1CCCCC1 | 0.49 °C | -3.21 °C | 0 °C | -0.34 °C | -0.21 °C | 0.19 °C | -2.45 °C | 0.39 °C |
| CC(=O)O[C@]1(C(C)=O)CC[C@H]2[C@@H]3CCC4=CC(=O)CCC4=C3[C@@H](c3ccc(N(C)C)cc3)C[C@@]21C | 0.29 °C | -2.72 °C | -0.32 °C | 0.22 °C | -0.83 °C | -0.05 °C | -1.14 °C | -1.79 °C |
| O=C(C1CC1)N1CC[C@@H](Cc2n[nH]c(=O)n2-c2ccc(-c3ccc4occc4c3)cc2)C1 | 0.72 °C and 0.71 °C | -1.91 °C and -3.51 °C | -0.31 °C and -0.16 °C | 0.35 °C and -0.18 °C | -0.54 °C and 0.29 °C | 0.34 °C and 0.05 °C | -4.5 °C and -1.89 °C | -1.14 °C and -0.89 °C |
| Nc1ncnc2c1nc(NCc1ccc(-c3ccccc3)cc1)n2[C@@H]1O[C@H](CO)[C@@H](O)[C@H]1O | 1.36 °C | -3.1 °C | 0.21 °C | -0.22 °C | -0.69 °C | 0.28 °C | -1.41 °C | -0.53 °C |
| C[C@H](NC(=O)c1cn(C2(C#N)CC2)cn1)C(=O)Nc1nc(-c2cccc(-c3ccn(C)n3)c2)cs1 | 0.58 °C | -1.99 °C | 0.19 °C | 0.61 °C | -0.01 °C | -0.23 °C | 1.33 °C | -0.79 °C |
| CC(C)(OCc1cc(-c2cccc(OC3CC3)c2)n(-c2ccccc2Cl)n1)C(=O)O | 0.39 °C | -3.91 °C | -0.19 °C | 0.08 °C | 0.42 °C | 0.09 °C | -2.34 °C | -0.77 °C |
| CCN(CCN(C)C)C(=O)CNCc1cc(C(N)=O)ccn1 | 0.33 °C | -1.29 °C | 0.23 °C | -0.08 °C | 0.25 °C | -0.01 °C | -1.34 °C | -0.57 °C |
| O=C(Nc1c(Cl)cncc1Cl)c1ccc(OC(F)F)c(OCC2CC2)c1 | 0.75 °C | -3.16 °C | 0.32 °C | -0.3 °C | 0.27 °C | 0.36 °C | -2.31 °C | 2.4 °C |
| CCCn1/c(=N/C(=O)c2cccc(C(N)=O)c2)[nH]c2ccccc21 | 1.41 °C | -1.51 °C | 0.06 °C | 0.95 °C | -0.17 °C | -1.41 °C | -0.08 °C | -0.27 °C |
| COc1cccc(-c2nccc3c2CN(c2ccccc2)C3=O)c1 | 0.76 °C | -1.35 °C | -1.3 °C | 0.41 °C | -2.56 °C | -4.49 °C | -4.93 °C | -1.44 °C |
| CNC(=O)Cn1cc(-c2ccc3c(c2)[C@H](F)C[C@]32NC(=O)N(CC(=O)N(Cc3ccc(F)cc3)[C@@H](C)C(F)(F)F)C2=O)cn1 | 0.95 °C | -4.22 °C | 1.31 °C | 0.73 °C | 1.28 °C | -6.46 °C | -1.03 °C | -1.4 °C |
| Cc1nc2ccccn2c1C(=O)CN1CCN(c2ccc(F)cn2)CC1 | -0.05 °C | 0.87 °C | 0.63 °C | -0.29 °C | -0.25 °C | 0.11 °C | -1.47 °C | 0.7 °C |
| Cn1c(=O)cc(N2CCC[C@@H](N)C2)n(Cc2ccccc2C#N)c1=O | 0.31 °C | 2.27 °C | 1.07 °C | -0.43 °C | 0.02 °C | 0.02 °C | -1.58 °C | 0.69 °C |
| CCC(=O)N1CCOc2c(cc(-c3cc(OC)cc(OC)c3)cc2C(=O)N[C@H]2CCCN(C)C2)C1 | 0.72 °C | -0.15 °C | 0.57 °C | 0.5 °C | -1.27 °C | 0.1 °C | 0.01 °C | -2.74 °C |
| O=C(O)/C(S)=C/c1c[nH]c2ccc(F)cc12 | -1 °C | -4.6 °C | -0.97 °C | 0.7 °C | -0.98 °C | 0.11 °C | 0.25 °C | -2.02 °C |
| N#Cc1ccc(-c2csc(NN=C3CCCC3)n2)cc1 | 1.02 °C | -1.71 °C | -3.5 °C | 0.34 °C | -3.93 °C | -0.09 °C | -0.22 °C | -1.63 °C |
| CC(=O)N1CCC(Nc2cc(C(=O)NC[C@H](O)CN3CCc4ccccc4C3)ncn2)CC1 | 0.44 °C | -0.33 °C | 0.19 °C | 0.07 °C | 0.18 °C | 0.06 °C | -0.79 °C | -0.38 °C |

From ChEMBL document CHEMBL5724796, “Tm Shift (DSF) assay results for EUbOPEN Chemogenomics Library” (2024)
